# Results: PubChem BioAssay
# Several values for one entry are separate records, joined by “and”; a condition that tells them apart may be missing. Equal entries are not always repeated.
# Test: small-molecule microarray binders of probe aShh, primary screen, biochemical, biotinylated probe, 635/667 nm fluorescence (AID 1114);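 further: probe is biotin-labelled aShh protein from a stem cell growth factor screen; measures binding of labelled protein to compounds printed on the slide; score merges feature fluorescence at 667 nm with signal-to-noise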
# Conditions: higher = more signal
row,Compound,composite z-score
1,COC(=O)C1=C(C)N(Cc2ccccc2)[C@]23O[C@](C(=O)OC)(C(=O)N2[C@@H]1c1ccccc1)[C@@H](C(=O)OC)[C@H]3C(=O)OC,-0.123 and -0.0553
2,C=C[C@H](C)[C@@H](O)c1ccc(OCCO)cc1,-0.289 and 0.0639
3,C=CCN(CCCC)C(=O)C1N(c2c(Cl)cccc2CO)C(=O)C2C(C(=O)O)C3C=CC21O3 (configuration not stated),0.151 and -0.279
4,CCCNC(=O)OC[C@H]1O[C@H](CCON=C(C)CCN2CCc3nc(-c4ccccc4)c(-c4ccccc4)cc3C2)C=C[C@@H]1Oc1ccc(OC)cc1,-0.0299
5,COC(=O)c1c2oc(c1C(=O)OC)C(=O)N[C@@H](Cc1ccccc1)Cn1cc(nn1)C1(CCCCC1)NC(=O)N[C@H](CO)CC2,0.0684 and -0.0904
6,C=CCN(Cc1ccccc1)C(=O)C(c1cccs1)N(C(=O)/C=C\C(=O)O)c1ccc(CCO)cc1 (configuration not stated),-0.221 and -0.138

# Test: small-molecule microarray binders of probe aNog, primary screen, biochemical, biotinylated probe, 635/667 nm fluorescence (AID 1115);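 further: probe is biotinylated aNog protein used at 0.15 µg/mL for 1 h at 4 C; z-score combines 667 nm fluorescence of each spot with its signal to noise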
# Conditions: higher = more signal
row,Compound,composite z-score
1,C[N+](C)(C)CCCCNC(=O)[C@H]1C[C@H]2C(=O)N[C@@H](CCCC[N+](C)(C)C)C(=O)N2[C@H]1c1ccc(O)cc1,0.0416 and -0.7
2,CO[C@@H]1COC(=O)[C@H](Cc2ccccc2)NC(=O)CC=C[C@@H](C)[C@H](OC)COC(=O)[C@@H](C)NC(=O)CC=C[C@H]1C,-0.201 and -0.278
3,CCOC(=O)c1ccc(NC(=O)O[C@H]2[C@H](OC(=O)Nc3ccccc3)[C@H](OC(=O)Nc3ccccc3)[C@@H](OC)O[C@@H]2CO)cc1,0.576 and 0.978
4,CC(C)OC(=O)C=C1C[C@@H](c2ccccc2)O[C@@H](c2ccccc2)O1,0.286 and 0.403
5,C=CCN(C(=O)C1N(CCOCCO)C(=O)C2C(C(=O)O)C3C=CC21O3)c1ccc(OC)cc1 (configuration not stated),0.406 and 0.669
6,CCCC[C@@H]1CN2[C@H](c3ccc(Br)cc3)[C@@H](C)CC[C@H]2C(=O)O1,0.153 and 0.0051
7,COC(=O)[C@@]1(Cc2ccc(OC)cc2)[C@H]2c3cc(C(=O)N(C)C)n(Cc4ccc(O)c(OC)c4)c3C[C@H]2CN1C(=O)c1ccccc1,0.231 and 1.94
8,CCOC(=O)NN=C1C[C@@H](O)[C@@H](O)[C@@H]2[C@@H]3C(=O)N(Cc4ccc5c(c4)OCO5)C(=O)[C@@H]3CC[C@@H]12,-0.252
9,C=CCN(CCCC)C(=O)C(c1cccs1)N(CCOCCO)C(=O)/C=C\C(=O)O (configuration not stated),0.136 and 0.295
10,C=CCN(CCCCC)C(=O)C(c1cccs1)N(C(=O)/C=C\C(=O)O)c1c(Cl)cccc1CO (configuration not stated),0.509 and -0.369
11,CC(CO)N1C(=O)[C@@H]2C3C(=O)OCCC=C[C@H]3OC23C=CCN(c2ccc4ccccc4c2)C(=O)[C@@H]13 (some centres not stated),0.304 and -0.61
12,C=C[C@@H](C)[C@@H](O)c1ccc(O)c2ccccc12,-0.337 and -0.411
13,C=CCN(C(=O)C1N(CCCCCCO)C(=O)C2C(C(=O)O)C3C=CC21O3)c1ccc(OC)cc1 (configuration not stated),0.692 and 0.838
14,CC[C@@H]1C(Sc2ccccc2)C(C(=O)O)[C@H](c2ccc(C)cc2)N1S(=O)(=O)c1ccc(C)cc1 (some centres not stated),0.942 and 0.002
15,CC(C)=NO[C@@H](C)c1cc(-c2c(C)cc(C)cc2C)no1,-0.242
16,C[N+](C)(C)CCCCCCNC(=O)[C@H]1C[C@H]2C(=O)N[C@@H](CCCC[N+](C)(C)C)C(=O)N2[C@H]1c1ccc(O)cc1,0.0637 and -0.303
17,C=CCN(C(=O)C(c1cccs1)N(C(=O)/C=C\C(=O)O)c1ccc(CCO)cc1)C(C)(C)C (configuration not stated),1.1 and -0.0102
18,C=C[C@@H](OC)[C@H](O)c1ccc(OC)c(O)c1,-0.321 and -0.347
19,C#CCCCON=C1C[C@@H](O)[C@@H](O)[C@@H]2[C@@H]3C(=O)N(C4CCCCC4)C(=O)[C@@H]3CC[C@H]12,-0.134
20,CC(C)N1CC=CC23O[C@@H]4C=CCCOC(=O)C4[C@H]2C(=O)N(C(C)CO)[C@@H]3C1=O (some centres not stated),0.111 and -0.0784
21,CCOC(=O)[C@@H]1CC=C2CC1C(=O)N1CCC[C@@H]1[C@H]2O[Si](C)(C)C(C)(C)C (some centres not stated),-0.0863 and -0.48
22,C=CCN(CCCC)C(=O)C(c1cccs1)N(C(=O)/C=C\C(=O)O)c1ccc(CCO)cc1 (configuration not stated),-0.0621 and -0.0827
23,COC(=O)[C@H](C)NC(=O)CCC1CC(OC(=O)NCCc2ccc(F)cc2)CC2(CCCC(COC(=O)NCCCN3CCCC3=O)O2)O1 (some centres not stated),0.33
24,C[C@@H]1CC[C@@H](C(=O)O)N[C@H]1c1ccc(-c2ccco2)cc1,0.0023
25,CCOC(=O)C[C@H]1[C@H](OC(=O)c2ccccc2-c2ccccc2)[C@@H](NC(=O)c2ccccc2)c2cc(OCCCO)ccc2N1C(=O)c1ccc2ccccc2n1,-0.122 and 0.386
26,COC(=O)C1=C(C)N(Cc2ccccc2)C2=C3C(=O)N(C)C(=O)[C@@H]3[C@@](O)(C(=O)OC)C(=O)N2[C@@H]1c1ccccc1,-0.0705 and -0.272
